Screening data as filed in PubChem.
Compounds with a hit are over-represented: about 0.71% of the library has one in this group of screens.
GALK inhibitor – galactokinase (human) inhibition | Purified GALK, Kinase-Glo residual ATP luminescence | 270,000 tested, 0.007% active | Potency, µM (titrated, usually from 57.5 µM), for the others: at the highest dose activity change, negative = inhibition, most hits filed as inhibitors | P51570; note: potency is the fitted concentration of half-maximal effect; % is set by controls: 0 for no effect and ±100 for the full control effect
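The enzyme phosphorylates galactose (100 uM) using ATP (35 uM); inhibition is detected as higher residual ATP, quantified by bioluminescence after 1 h reaction at room temperature, pH 8.0.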
FBPA coupling cs – coupling enzyme interference in Giardia aldolase counter-screen; coupling enzyme system counterscreen, AmpLite Red fluorescence; activity change, negative = inhibition, % at 58.2 µM, hits read low; 290,000 tested, 0.67% active; in the data active = activity change below about -30%; note: % is set by controls: 0 for no effect and ±100 for the full control effect
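Activity here indicates interference with the coupling reaction, not aldolase inhibition. Compounds at 57.5 uM final met coupling enzymes for 10 min at RT; substrate and AmpLite Red detection followed, with a 525/598 nm fluorescence read after 20 min.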
USP2a block – inhibitors of human ubiquitin-specific protease USP2a | USP2 core, Ub-CHOP2 coupled fluorogenic reporter, 485/531 | O75604 | 330,000 tested, 0.01% active | Potency, µM (top dose mostly 38.3 µM), without a hit: at the top dose activity change, negative = inhibition, hits mostly inhibitors;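 note: potency is the fitted concentration of half-maximal effect; plate controls were DMSO wells for no effect and full inhibition by NEM control for full effect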
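Deubiquitinase activity read as fluorescence (485/531 nm) after Ub-CHOP2 cleavage activates the enterokinase reporter on its substrate; USP2 core 10nM, Ub-CHOP2 and substrate 25nM each, 30min compound preincubation then 60min RT; data normalized to NEM, curves fitted.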
USP1 inh – USP1/UAF1 (human) deubiquitinase inhibition | Potency, µM (series often up to 57.1 µM), for the others: at the top dose activity change, negative = inhibition, actives largely listed as inhibitors | AID 743255 | recombinant USP1/UAF1, Ub-Rhodamine cleavage fluorescence | O94782 | 390,000 tested, 0.23% active; note: potency is the fitted concentration of half-maximal effect; % is set by controls: 0 for no effect and ±100 for the full control effect; nearly all actives have a fitted effect of over 60% in size
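1 nM enzyme complex + cpd, 15 min RT; start with Ub-Rho 150nM final; kinetic fluorescence ex 480/em 540, 6 reads q60 s. Buffer 50mM HEPES pH 7.8, 0.5mM EDTA, 0.1 mg/ml BSA, 1mM TCEP, 0.01% Tween-20.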
Eya2 inh – blocks the phosphatase activity of human Eya2; Potency, µM (top dose mostly 76.9 µM), without a hit: top-dose activity, negative = inhibition, most hits filed as inhibitors; recombinant Eya2, OMFP fluorescence dephosphorylation (OMFP is methylfluorescein phosphate); AID 488837; 330,000 tested, 0.006% active; note: potency is the fitted concentration of half-maximal effect; % is set by controls: 0 for no effect and ±100 for the full control effect
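Eya2 protein (added as 0.2 uM solution) was preincubated with compound for 10 min at ambient temperature in 50 mM HEPES pH 7.5, 50 mM NaCl, 5 uM MgCl2, 0.05% BSA, 1 mM DTT. OMFP (added at 50 uM) then reacted 10 min; fluorescence read at 485/525 nm.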
PI4K2A block – PI4K2A (human) kinase inhibition; Q9BTU6; 420,000 tested, 0.13% active; AID 1346378; purified PI4K2A, ADP-Glo luminescence, 1 h; hits give low values; activity change, negative = inhibition, % at 76.9 µM; in the data active = activity change below about -50%; inconclusive = mostly about -30% to -49%;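 note: -100% = wells without enzyme as full effect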
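PI4K2A activity was measured by ADP-Glo luminescence: enzyme (4 ug/mL stock) and phosphatidylinositol (1.2 mM stock) in Tris pH 7.5/MgCl2/EGTA/Triton X-100 buffer were reacted with ATP (300 microM stock) for one hour at ambient temperature.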
Casp1 confirm – blocks human caspase-1 activity in concentration-response; shares compounds with FBPA coupling cs; purified caspase-1, fluorogenic substrate cleavage; Potency, µM (titrated, usually from 57.5 µM), without a hit: at the highest dose activity change, negative = inhibition, usual class: inhibitors; 60 tested, 20% active; active = well fitted inhibition curve with a large enough effect in the main read-out, with a control signal flat; inconclusive = small, poorly fitted or top-dose-only effect, or a change in a side signal; inactive = no such curve, though single readings can be large or run the other way
Casp7 confirm – blocks human caspase-7 activity in concentration-response | recombinant caspase-7, fluorogenic substrate cleavage | 60 tested, under 10 active | shares compounds with FBPA coupling cs | Potency, µM (series often up to 57.5 µM), for inactives: at the top dose activity change, negative = inhibition, most hits filed as inhibitors; active = well fitted inhibition curve with a large enough effect in the main read-out, with a control signal flat, not every such curve was filed as active; inconclusive = small, poorly fitted or top-dose-only effect, or a change in a side signal; inactive = no such curve, though single readings can be large or run the other way
CASP7 redox cys – caspase-7 inhibition with cysteine present; shares compounds with FBPA coupling cs; caspase-7 enzyme with cysteine, fluorogenic substrate, redox counterscreen; Potency, µM (top dose mostly 57.5 µM), for the others: at the top dose activity change, negative = inhibition, hits mostly inhibitors; 60 tested, under 10 active; AID 908; active = well fitted inhibition curve with a large enough effect in the main read-out, with a control signal flat; inconclusive = small, poorly fitted or top-dose-only effect, or a change in a side signal; inactive = no such curve, though single readings can be large or run the other way
Casp1 cysteine – caspase-1 inhibition with cysteine present. AID 929. shares compounds with FBPA coupling cs. Potency, µM (doses to about 57.5 µM), for inactives: at the top dose activity change, negative = inhibition, most hits filed as inhibitors. 60 tested, under 10 active. recombinant caspase-1, fluorogenic substrate, cysteine buffer; active = well fitted inhibition curve with a large enough effect in the main read-out, with a control signal flat; inconclusive = small, poorly fitted or top-dose-only effect, or a change in a side signal; inactive = no such curve, though single readings can be large or run the other way
An asterisk follows results filed as active; ? = inconclusive; . = no result given. Unless noted, calls come from the whole dose curve; as a rule, active = well fitted curve in the direction sought with a large enough effect; inconclusive = small, poorly fitted or top-dose-only effect, or another doubt; inactive = no such curve, though single readings can be large; an effect the other way counts as inactive or inconclusive.

SMILES	GALK inhibitor	FBPA coupling cs	USP2a block	USP1 inh	Eya2 inh	PI4K2A block	others
Cc1[nH][nH]c(=O)c1C(c1ccc(Br)cc1)c1c(C)[nH][nH]c1=O	-1%	-3	-1%	-5%	11%	?
CCOC(=O)c1c(C)[nH]c(C=Nc2ccccc2)c1O	-1%	-36*	5%	.	-17%	.
O=C1Cc2ccccc2C(=O)N1CCc1ccccc1	2%	-47*	2%	5.6µM*	-39%	?	Casp1 confirm=6.3µM*;Casp7 confirm=10µM*;CASP7 redox cys=-3%;Casp1 cysteine=-1%
CCSC(=O)N=Nc1ccc(O)cc1	.	.	.	32µM*	.	-10
CCCC(=O)N(c1ccc2oc(=O)sc2c1)S(=O)(=O)c1ccccc1	-1%	1	-1%	5%	-1%	-50*
CCCCn1c(NC(=O)c2ccco2)c(S(=O)(=O)c2ccc(C)cc2)c2nc3ccccc3nc21	.	-25	-1%	?	-10%	-4
Cc1oc2c(c1C(=O)O)C(=O)c1ccccc1C2=O	6%	-29	1%	28µM*	2%	-14
O=[N+]([O-])c1nccn1CO[C@@H](CO)[C@H](O)CO	.	.	.	.	.	1
O=C1C2=CC[C@H]3C(=O)N(C[C@@H]4CCCO4)C(=O)[C@@H]3[C@@H]2[C@H](O)[C@@H]2O[C@H]12	.	-1	.	.	.	.
Cc1c(C)c2cccnc2c2ncccc12	.	.	0%	-14%	8%	-15
C(/C=C\c1ccco1)=NN1CCN(Cc2cccc3ccccc23)CC1	.	.	.	.	.	-5
Cc1nn(-c2ccccn2)c(N)c1N=O	11%	0	1%	-16%	?	-2
Cc1occc1C(=O)N/N=C/C=C/c1ccc(N(C)C)cc1	-3%	-1	4%	-15%	7%	-11
COc1ccccc1NC(=S)Nc1cccc2cnccc12	1%	-19	1%	-6%	7%	3
COc1ccc(S[C@]2(C(=O)N(C)C)CC(=O)N(c3ccsc3)[C@@H]2c2ccc(OC)cc2)cc1	.	.	.	.	.	-1
COc1ccc(C2=Nn3c(nnc3-c3ccccc3C)SC2)cc1	.	4	.	.	.	.
O=c1cc(Nc2cccc(Br)c2)[nH]c(=O)[nH]1	1%	3	2%	1%	-2%	-2
O=c1oc2ccccc2c2oc3cc(O)c(O)cc3c12	-1%	4	-14%	-9%	-9%	-12
Cn1nc(-c2ccc(Cl)cc2)nc2c(=O)n(C)c(=O)nc1-2	1.1µM*	-76*	16%	.	?	.
CCCC(=O)NC1=C(Cl)C(=O)c2ccccc2C1=O	.	.	.	18µM*	.	-12
O=C(CN1CCc2ccccc21)NC(=O)NC1CCCCC1	-2%	-1	-1%	-12%	1%	-1
Cn1c(-c2ccccc2)cc(=O)c2ccccc21	0%	0	-1%	-2%	3%	-2
c1ccc2c(c1)nc(N1CCOCC1)c1c3ccccc3[nH]c21	0%	-45*	-15%	0%	-5%	1
CC(C)C(=O)Nc1cccc(C2CN3CCSC3=N2)c1 (centres undefined)	.	.	.	.	.	-2
CN1CC(=O)N(CC(=O)Nc2ccc(N(C)C)cc2)c2ccccc2C1=O	2%	-42*	.	-16%	.	-3
SMILES	GALK inhibitor	FBPA coupling cs	USP2a block	USP1 inh	Eya2 inh	PI4K2A block	others
CCCCC[n+]1ccn(C2=C([O-])c3ccccc3C(=O)/C2=N\S(=O)(=O)c2ccc(Cl)cc2)c1	1%	-22	-1%	?	3%	1
COc1ccc(-n2nc(CCC(=O)N(C)O)cc2-c2ccc(Cl)cc2)cc1	.	.	.	.	.	1
CCCn1c(SCC(=O)c2cc(C)n(C3CC3)c2C)n[nH]c1=O	.	.	1%	-16%	17%	-4
Cc1cc(C)c(S(=O)(=O)Nc2ccc(O)cc2)cc1C	-1%	-1	3%	-20%	-1%	3
Cc1ccc(NC2=C(Cl)C(=O)c3ccccc3C2=O)cc1	1%	-22	0%	-23%	-2%	-4
CCCN1C(=O)S/C(=C\c2ccc(N3CCOCC3)cc2C)C1=O	-1%	-3	-1%	.	-7%	.
Oc1ccc(NCc2ccc(OCc3ccccc3)cc2)cc1	1%	-10	-1%	3.2µM*	9%	?
CCCCCCC(=O)N1CCC(c2nc3c(nnn3Cc3ccccc3Cl)c(=O)[nH]2)CC1	0%	-3	-20%	0%	-37%	3	Casp1 confirm=-14%;Casp7 confirm=4µM*;CASP7 redox cys=5µM*;Casp1 cysteine=2%
O=S(=O)(c1ccccc1S(=O)(=O)N1CCCCC1)N1CCCCC1	0%	0	3%	-8%	-5%	-7
COc1cc2c(Cc3c4c5c(cc(OC)c(OC)c5c5c(OC)c(OC)ccc35)CCN4C)c3c4c(cc(OC)c(OC)c4c2cc1OC)CCN3C	.	-33*	.	.	.	.	Casp1 confirm=?;Casp7 confirm=-43%;CASP7 redox cys=-8%;Casp1 cysteine=?
CCCCn1c(NS(=O)(=O)c2ccccc2)c(S(=O)(=O)c2ccc(C)cc2)c2nc3ccccc3nc21	-14%	-32*	1%	28µM*	1%	-6
Cc1[nH][nH]c(=O)c1C(c1ccc(-c2cccc(Cl)c2)o1)c1c(C)[nH][nH]c1=O	?	-48*	0%	28µM*	-2%	?
Cc1ccc(O)c(CP(=O)(c2ccccc2)c2ccccc2)c1	3%	-4	-2%	-15%	-22%	-1
NC(=O)c1ccc2[nH]ccc2c1	.	.	.	.	0%	5
COc1cc(N[C@@H](C)CCCN)c2ncccc2c1	.	-33*	.	.	.	.	Casp1 confirm=-42%;Casp7 confirm=-20%;CASP7 redox cys=-7%;Casp1 cysteine=-5%
CCOC(=O)c1c(C)sc(-c2c(-c3ccc(OC)c(F)c3)[nH]c3c2c(=O)[nH]c(=O)n3C)c1O	.	.	.	22µM*	.	-1
O=C(CCc1ccc(S(=O)(=O)N2CCOCC2)cc1)N/N=C/c1ccc(F)cc1F	10%	5	1%	-16%	3%	-2
